Data reported in PubChem BioAssay.
Results filed as inconclusive are left out. Calls of active or inactive are those of the source.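 How the source made its calls, unless noted: active means normalized viability below 100% at a tested concentration; inactive means the rest.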

What was measured:
[1] = growth inhibition of DIPG glioma cells, dose response, cell-based, SU-DIPG-XVII, MIPE5.0, CellTiter-Glo, qHTS (AID 1347060; cut-off not given, nearly all actives have AC50 up to about 26 µM;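 on AC50: cells exposed to compound for 48 hours before viability readout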); details: SU-DIPG-XVII viability, CellTiter-Glo ATP luminescence
[2] = growth inhibition of DIPG glioma cells, dose response, cell-based, JHH-DIPG-1, MIPE4.0, CellTiter-Glo, qHTS (AID 1347062; cut-off not given, nearly all actives have AC50 up to about 27 µM;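 on AC50: cells exposed to compound for two days before readout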); details: JHH-DIPG-1 viability, CellTiter-Glo ATP luminescence
[3] = growth inhibition of DIPG glioma cells, dose response, cell-based, SU-DIPG-IV, MIPE4.0, CellTiter-Glo, qHTS (AID 1347063; cut-off not given, nearly all actives have AC50 up to about 30 µM;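 further: compound exposure lasted 48 hours before the viability readout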); details: SU-DIPG-IV viability, CellTiter-Glo ATP luminescence
[4] = growth inhibition of DIPG glioma cells, dose response, cell-based, SU-DIPG-XIII, MIPE5.0, CellTiter-Glo, qHTS (AID 1347064; cut-off not given, nearly all actives have AC50 up to about 23 µM;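 on AC50: cells exposed to compound for 48 hours before the viability read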); details: SU-DIPG-XIII viability, CellTiter-Glo ATP luminescence
[5] = SU-DIPG-VI glioma cell viability, MIPE4.0 library, CellTiter-Glo luminescence, qHTS (AID 1347066; cut-off not given, nearly all actives have AC50 up to about 30 µM;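 further: cells exposed to compound for 48 hours before readout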); details: CellTiter-Glo ATP luminescence
[6] = JHH-DIPG-1 glioma cell viability, MIPE5.0 library, CellTiter-Glo luminescence, qHTS (AID 1347067; cut-off not given, nearly all actives have AC50 up to about 26 µM;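 further: cells exposed to compound for 48 hours before readout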); details: JHH-DIPG-1 glioma viability, CellTiter-Glo ATP luminescence
[7] = SU-DIPG-XXV glioma cell viability, MIPE5.0 library, qHTS (AID 1347068; cut-off not given, nearly all actives have IC50 up to about 30 µM;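 on IC50: cells exposed to compound for 48 hours before viability readout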)
[8] = sensitizers of A549 cells to miR-34 induction, primary screen, imaging, A549 dox-inducible miR-34, nuclei and caspase counts (AID 1347080;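 active means compounds whose cell count with miR-34 switched on is under 0.7 times the count with it off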); details: A549 miR-34 inducible, Hoechst nuclei count, 48 h
[9] = survival rescue of mitochondrial mutant cells in low glucose, primary screen, MELAS cybrids, Rieske KO mouse fibroblasts, CellTiter-Glo (AID 1508586;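 active means mean z-score across replicates of 1.96 or higher in either the MELAS or the Rieske mutant cell line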;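 further: z relative to plate mean and SD of compound and empty wells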)
[10] = viability loss in pontine glioma line – cell-based, SU-DIPG-XXV, MIPE5.0, CellTiter-Glo, qHTS, dose response (AID 1347065; cut-off not given, nearly all actives have AC50 up to about 26 µM;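 further: cells exposed to compound for 48 hours before ATP readout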); details: CellTiter-Glo ATP luminescence
[11] = modifiers of HSF1 nuclear foci, imaging, Selleck Cancer Library (AID 1347162; in the data active means plate-normalised HSF1 focus index below about 0.46); details: human cells, at 10 µM; SSMD: measured here: HSF1 foci SSMD mean; cell count: measured here: cell number; plate-normalised HSF1 focus index: stronger effect = lower value
[12] = ovarian cancer cell viability with rucaparib, profiling panel, oncology-focused library, rucaparib conditional (AID 1508598); details: patient-derived ovarian cancer cells, CellTiter-Glo viability, 144 h, stronger effect = lower value
[13] = stronger effect = lower value, cell number ratio, induced over uninduced
[14] = measured here: relative caspase fold change +Dox/-Dox
[15] = measured here: total cells with miR-34 induction, stronger effect = lower value
[16] = measured here: total cells without miR-34 induction
[17] = MELAS cybrid survival, CellTiter-Glo 48 h, stronger effect = higher value
[18] = Rieske KO mouse fibroblast survival, CellTiter-Glo 72 h

COc1cccc(Nc2c(C(N)=O)cnc3c(C)cc(S(=O)(=O)c4cccc(C(=O)N(C)C)c4)cc23)c1
-1.7: z-score [9, 18]
9610: cell count [8, 16]
0.8: fold change [8, 14]
9130: cell count [8, 15]
inactive: outcome [1] | outcome [2] | outcome [3] | outcome [4] | outcome [5] | outcome [6] | outcome [7] | fold change [8, 13] 0.95 | z-score [9, 17] -0.192

OCCNC1CCCc2c1[nH]c1ccc(-c3ccccc3)cc21 (stereo unspecified)
active: AC50 [1] 18.6 µM | AC50 [2] 26.4 µM | AC50 [3] 20.9 µM | AC50 [4] 13.2 µM | AC50 [10] 10.5 µM | AC50 [6] 10.5 µM

COc1cc2nc(-c3cc(F)ccc3O)nc(N[C@@H]3CNC[C@H]3C(C)(C)O)c2cc1OC
active: AC50 [1] 9.34 µM | AC50 [2] 10.5 µM | AC50 [3] 9.35 µM | AC50 [4] 5.25 µM | AC50 [10] 4.17 µM | AC50 [6] 8.33 µM | IC50 [7] 4.17 µM

O=C(O)C1=CO[C@@H](O[C@@H]2O[C@H](CO)[C@@H](O)[C@H](O)[C@H]2O)[C@@H]2C(CO)=CC[C@H]12
inactive: outcome [1] | outcome [2] | outcome [3] | outcome [4] | outcome [5] | outcome [6] | outcome [7]

CC(C)(C)c1cnc(CSc2cnc(NC(=O)C3CCNCC3)s2)o1
inactive: fold change [8, 13] 0.966 | plate-normalised HSF1 focus index [11] 1.03 | z-score [9, 17] 0.429 | viability ([12]; at 0.000305 µM, OCI-C5x cells, with rucaparib 10 µM, 100% = cells with rucaparib alone) 114% | viability ([12]; at 0.000305 µM, OCI-C5x cells, without rucaparib) 105% | viability ([12]; at 0.000305 µM, OCI-P5x cells, with rucaparib 20 µM, 100% = cells with rucaparib alone) 112% | viability ([12]; at 0.000305 µM, OCI-P5x cells, without rucaparib) 111% | viability ([12]; at 0.00122 µM, OCI-C5x cells, with rucaparib 10 µM, 100% = cells with rucaparib alone) 108% | viability ([12]; at 0.00122 µM, OCI-C5x cells, without rucaparib) 104% | viability ([12]; at 0.00122 µM, OCI-P5x cells, with rucaparib 20 µM, 100% = cells with rucaparib alone) 103% | viability ([12]; at 0.00122 µM, OCI-P5x cells, without rucaparib) 106% | viability ([12]; at 0.00488 µM, OCI-C5x cells, without rucaparib) 103% | viability ([12]; at 0.00488 µM, OCI-P5x cells, with rucaparib 20 µM, 100% = cells with rucaparib alone) 110% | viability ([12]; at 0.00488 µM, OCI-P5x cells, without rucaparib) 104% | viability ([12]; at 0.0195 µM, OCI-C5x cells, with rucaparib 10 µM, 100% = cells with rucaparib alone) 108% | viability ([12]; at 0.0195 µM, OCI-P5x cells, with rucaparib 20 µM, 100% = cells with rucaparib alone) 105% | viability ([12]; at 0.0195 µM, OCI-P5x cells, without rucaparib) 110% | viability ([12]; at 0.0781 µM, OCI-C5x cells, with rucaparib 10 µM, 100% = cells with rucaparib alone) 108% | viability ([12]; at 0.0781 µM, OCI-P5x cells, with rucaparib 20 µM, 100% = cells with rucaparib alone) 101% | viability ([12]; at 0.0781 µM, OCI-P5x cells, without rucaparib) 104%
1.56: fold change [8, 14]
active: AC50 [1] 0.118 µM | AC50 [2] 0.166 µM | AC50 [3] 0.264 µM | AC50 [4] 0.833 µM | AC50 [10] 0.742 µM | AC50 [6] 1.18 µM | IC50 [7] 0.934 µM | viability ([12]; at 0.00488 µM, OCI-C5x cells, with rucaparib 10 µM, 100% = cells with rucaparib alone) 100% | viability ([12]; at 0.0195 µM, OCI-C5x cells, without rucaparib) 98.5% | viability ([12]; at 0.0781 µM, OCI-C5x cells, without rucaparib) 100% | viability ([12]; at 0.313 µM, OCI-C5x cells, with rucaparib 10 µM, 100% = cells with rucaparib alone) 94.4% | viability ([12]; at 0.313 µM, OCI-C5x cells, without rucaparib) 97% | viability ([12]; at 0.313 µM, OCI-P5x cells, with rucaparib 20 µM, 100% = cells with rucaparib alone) 95.6% | viability ([12]; at 0.313 µM, OCI-P5x cells, without rucaparib) 85.8% | viability ([12]; at 1.25 µM, OCI-C5x cells, with rucaparib 10 µM, 100% = cells with rucaparib alone) 9.76% | viability ([12]; at 1.25 µM, OCI-C5x cells, without rucaparib) 9.99% | viability ([12]; at 1.25 µM, OCI-P5x cells, with rucaparib 20 µM, 100% = cells with rucaparib alone) 22.5% | viability ([12]; at 1.25 µM, OCI-P5x cells, without rucaparib) 14% | viability ([12]; at 5 µM, OCI-C5x cells, with rucaparib 10 µM, 100% = cells with rucaparib alone) 12% | viability ([12]; at 5 µM, OCI-C5x cells, without rucaparib) 10.8% | viability ([12]; at 5 µM, OCI-P5x cells, with rucaparib 20 µM, 100% = cells with rucaparib alone) 20.3% | viability ([12]; at 5 µM, OCI-P5x cells, without rucaparib) 11%
-1.89: z-score [9, 18]
0.418: SSMD [11]
7130: cell count [11]
1520: cell count [8, 16]
1470: cell count [8, 15]
